PubChem BioAssay (NCATS)
Records with an inconclusive call do not appear. Active and inactive are the calls of the source. Calls follow the shape of the dose curve; as a rule, active = well fitted inhibition curve with a large enough effect; inconclusive = small, poorly fitted or top-dose-only effect; inactive = flat fitted curve, though single readings scatter.

Columns and labels:
Test in all cases: qHTS profiling for inhibitors of Plasmodium falciparum proliferation (AID 504749); also: nearly all actives have a fitted effect of over 60% in size
Settings in all cases: P. falciparum in erythrocytes, SYBR Green DNA, 72 h; series mostly up to 28.7 µM
[1] = tested on: 3D7
Method in brief: (§1)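 SYBR Green fluorescence (ex 485 nm, em 535 nm) reports parasite DNA after 72 h compound exposure of infected red cells at 0.3% parasitemia, 2.5% hematocrit; signal normalized to 0.29 uM artemisinin and vehicle wells.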

[2] = tested on: 7G8
Method in brief: as §1

[3] = tested on: AA1029
Method in brief: as §1

[4] = tested on: AS120
Method in brief: as §1

[5] = tested on: ATS189
Method in brief: as §1

[6] = tested on: ATS95
Method in brief: as §1

[7] = tested on: C2A
Method in brief: as §1

[8] = tested on: CP185
Method in brief: as §1

[9] = tested on: CP191
Method in brief: as §1

[10] = tested on: CP192
Method in brief: as §1

[11] = tested on: CP194
Method in brief: as §1

[12] = tested on: CP201
Method in brief: as §1

[13] = tested on: CP203
Method in brief: as §1

[14] = tested on: CP211
Method in brief: as §1

[15] = tested on: CP215
Method in brief: as §1

[16] = tested on: CP217
Method in brief: as §1

[17] = tested on: CP237
Method in brief: as §1

[18] = tested on: CP238
Method in brief: as §1

[19] = tested on: CP247
Method in brief: as §1

[20] = tested on: CP250
Method in brief: as §1

Measured: Potency
Potency is read from the fitted curve at half-maximal effect.

CO[C@H]1C[C@@H]2CC[C@@H](C)[C@@](O)(O2)C(=O)C(=O)N2CCCC[C@H]2C(=O)O[C@H]([C@H](C)C[C@@H]2CC[C@@H](OCCO)[C@H](OC)C2)CC(=O)[C@H](C)/C=C(\C)[C@@H](O)[C@@H](OC)C(=O)[C@H](C)C[C@H](C)/C=C/C=C/C=C/1C
active: [1] 1780 nM | [2] 1120 nM | [3] 1410 nM | [4] 1120 nM | [5] 1260 nM | [6] 2000 nM | [7] 3160 nM | [8] 3160 nM | [9] 1120 nM | [10] 4780 nM | [11] 1690 nM | [12] 6010 nM | [13] 1900 nM | [14] 4260 nM | [15] 1690 nM | [16] 1000 nM | [17] 2000 nM | [18] 2820 nM | [19] 1260 nM | [20] 3160 nM

CC(C)(C)C(=O)OCOC(=O)[C@@H]1N2C(=O)[C@@H](N=CN3CCCCCC3)[C@H]2SC1(C)C
not listed: [13]
inactive: all other assays above

CO[C@H](C(=O)[C@@H](O)[C@@H](C)O)C1Cc2cc3cc(O[C@H]4C[C@@H](O[C@H]5C[C@@H](O)[C@H](O)[C@@H](C)O5)[C@@H](O)[C@@H](C)O4)c(C)c(O)c3c(O)c2C(=O)[C@H]1O[C@H]1C[C@@H](O[C@H]2C[C@@H](O[C@H]3C[C@](C)(O)[C@H](O)[C@@H](C)O3)[C@H](O)[C@@H](C)O2)[C@H](O)[C@@H](C)O1 (stereo partly drawn)
active: [1] 112 nM | [2] 44.7 nM | [3] 112 nM | [4] 141 nM | [5] 158 nM | [6] 126 nM | [7] 224 nM | [8] 199 nM | [9] 178 nM | [10] 2130 nM | [11] 2690 nM | [12] 2130 nM | [14] 2130 nM | [15] 1690 nM | [16] 224 nM | [17] 112 nM | [18] 178 nM | [19] 355 nM | [20] 199 nM

CCCCC(C)(O)C/C=C/[C@H]1[C@H](O)CC(=O)[C@@H]1CCCCCCC(=O)OC (stereo partly drawn)
not listed: [15]
inactive: all other assays above

CC1=C(/C=C/C(C)=C/C=C/C(C)=C/C=C/C=C(C)/C=C/C=C(C)/C=C/C2=C(C)C(=O)CCC2(C)C)C(C)(C)CCC1=O
inactive: all assays above

Cc1c(C)c2c(c(C)c1O)CC[C@@](C)(CCC[C@H](C)CCC[C@H](C)CCCC(C)C)O2
inactive: all assays above

CCCC(=O)Nc1ncnc2c1ncn2C1OC2COP(=O)(O)OC2C1OC(=O)CCC (stereo not drawn)
not listed: [13]
inactive: all other assays above

Cc1cc(C(=O)NNCc2ccccc2)no1
not listed: [13]
inactive: all other assays above

CCNC(=O)[C@@H]1CCCN1C(=O)[C@H](CCCN=C(N)N)NC(=O)[C@H](CC(C)C)NC(=O)[C@@H](Cc1c[nH]c2ccccc12)NC(=O)[C@H](Cc1ccc(O)cc1)NC(=O)[C@H](CO)NC(=O)[C@H](Cc1c[nH]c2ccccc12)NC(=O)[C@H](Cc1cnc[nH]1)NC(=O)[C@@H]1CCC(=O)N1
active: [1] 7080 nM | [2] 1120 nM | [3] 3160 nM | [4] 4470 nM | [5] 8910 nM | [6] 4470 nM | [7] 7080 nM | [8] 11200 nM | [9] 7940 nM | [10] 9530 nM | [11] 7570 nM | [12] 15100 nM | [14] 6750 nM | [15] 13500 nM | [16] 7080 nM | [17] 3550 nM | [18] 7080 nM | [19] 7080 nM | [20] 8910 nM

CCOC(=O)C1=CC2(CC)CCCN3CCc4c(n1c1ccccc41)C32 (stereo not drawn)
active: [1] 8910 nM | [2] 5620 nM | [3] 11200 nM | [4] 11200 nM | [5] 8910 nM | [6] 11200 nM | [7] 10000 nM | [8] 8910 nM | [9] 8910 nM | [16] 11200 nM | [18] 8910 nM

O=C(O)c1cc(O)c2c(c1)[O][Bi][O]2
not listed: [13] | [15]
inactive: all other assays above

CC(C(=O)O)c1ccc(N2Cc3ccccc3C2=O)cc1 (stereo not drawn)
not listed: [13]
inactive: all other assays above

O=S(=O)(O)c1ccc2c(N=Nc3ccc(S(=O)(=O)O)c4ccccc34)c(O)c(S(=O)(=O)O)cc2c1
not listed: [6] | [15]
inactive: all other assays above

CC[N+](C)(C)Cc1ccccc1Br
not listed: [13]
inactive: all other assays above

COC(=O)[C@H]1[C@H]2C[C@@H]3c4[nH]c5ccccc5c4CCN3C[C@H]2C[C@@H](OC(=O)c2cc(OC)c(OC)c(OC)c2)[C@@H]1OC
active: [1] 891 nM | [2] 50.1 nM | [3] 282 nM | [4] 199 nM | [5] 708 nM | [6] 398 nM | [7] 282 nM | [8] 398 nM | [9] 398 nM | [10] 338 nM | [11] 536 nM | [12] 849 nM | [14] 601 nM | [15] 757 nM | [16] 355 nM | [17] 126 nM | [18] 355 nM | [19] 398 nM | [20] 447 nM

CCCCCCCCCCCCCC[n+]1ccc(C)cc1
active: [1] 2510 nM | [2] 1120 nM | [3] 3980 nM | [4] 3550 nM | [5] 5620 nM | [6] 2820 nM | [7] 3160 nM | [8] 5010 nM | [9] 2820 nM | [10] 4780 nM | [11] 4260 nM | [12] 4780 nM | [14] 3380 nM | [15] 4260 nM | [16] 3980 nM | [17] 3550 nM | [18] 4470 nM | [19] 3980 nM | [20] 3980 nM

CN=C(NC#N)Nc1ccc(C2=NNC(=O)C[C@@H]2C)cc1
not listed: [10] | [11] | [12] | [13] | [14] | [15]
inactive: all other assays above

CC1(C)S[C@@H]2[C@H](NC(=O)[C@@H](NC(=O)N3CCNC3=O)c3ccccc3)C(=O)N2[C@H]1C(=O)O
not listed: [13]
inactive: all other assays above

CC(C)=O
not listed: [6] | [13]
inactive: all other assays above

CC1=CCC(C(C)(C)O)CC1 (stereo not drawn)
not listed: [13]
inactive: all other assays above

Cc1ccccc1
not listed: [13]
inactive: all other assays above

C[C@]12O[C@H](C[C@]1(O)CO)n1c3ccccc3c3c4c(c5c6ccccc6n2c5c31)CNC4=O
active: [1] 224 nM | [2] 100 nM | [3] 316 nM | [4] 251 nM | [5] 316 nM | [6] 355 nM | [7] 316 nM | [8] 316 nM | [9] 282 nM | [10] 379 nM | [11] 379 nM | [12] 536 nM | [14] 426 nM | [15] 426 nM | [16] 316 nM | [17] 224 nM | [18] 282 nM | [19] 224 nM | [20] 251 nM

NC(=O)c1ncn(C2OC(CO)C(O)C2O)n1 (stereo not drawn)
active: [2] 7940 nM
not listed: [7] | [13]
inactive: all other assays above
